# Hits are enriched below; roughly 11% of the tested compounds scored in any of these assays.
# NS1 inh – influenza NS1 inhibition; Potency, µM (doses to about 46.1 µM); 270,000 tested, 0.4% active; AID 2326; calls by dose curve; further: actives are rising curves; nearly all actives have a fitted effect of over 50% in size
#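 Recovery from NS1-induced slow growth read by OD600 in budding yeast switched to galactose assay medium (pH 6.0, -URA) at 1:100 dilution. Compound 23 nl per well; the matching strain lacking NS1 serves as control.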
# VACV Venus inh – inhibitors of vaccinia virus (Venus reporter); AID 720580; Vaccinia virus Venus reporter expression, fluorescence; 330,000 tested, 0.46% active; Potency, µM (titrated, usually from 36.5 µM), hits mostly inhibitors; calls by dose curve; tested in A549 cells; further: nearly all actives have a fitted effect of over 30% in size
# Pf growth 96h – P. falciparum growth inhibition at 96 hour, primary screen for plastid delayed-death inhibitors; P. falciparum luciferase reporter growth, 96 h; Potency, µM (highest dose often 28.7 µM), most hits filed as inhibitors; 320,000 tested, 6.9% active; AID 504834
#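 96 h incubation, 37 C, 5% CO2, of luciferase-reporter P. falciparum-infected RBCs (2% hematocrit, 0.05% parasitemia final) with test compounds; endpoint luminescence.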
# Pf growth 48h – inhibits P. falciparum growth in the first generation, 48 h | 310,000 tested, 5.9% active | Potency, µM (top dose mostly 28.7 µM), actives largely listed as inhibitors | AID 504832 | P. falciparum luciferase growth in erythrocytes, 48 h
#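 Growth was read as firefly luciferase luminescence after a 48 h, 37 C, 5% CO2 exposure of compounds to reporter-bearing P. falciparum cultures (0.1% parasitemia, 2% hematocrit final) in Albumax-supplemented RPMI 1640.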
# VACV mCherry inh – vaccinia inhibition (mCherry reporter) | Vaccinia virus mCherry reporter infection, fluorescence | 310,000 tested, 0.63% active | AID 720579 | Potency, µM (top dose mostly 36.5 µM), actives largely listed as inhibitors; calls by dose curve; tested in A549 cells; further: nearly all actives have a fitted effect of over 35% in size
# HCV inhibitor – inhibitors of hepatitis C virus infection; Huh7.5.1 HCVcc-Cre infection, luciferase reporter, 44 h; Potency, µM (top dose mostly 41.8 µM), usual class: inhibitors; 340,000 tested, 3.4% active; AID 651820
#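 1,000 cells/well; 4 h culture; + compound; + HCVcc-Cre (~0.5 moi); 44 h; luciferase substrate, RT 15 min; read 15 sec.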
# Hits are given with their value; – = inactive; ? = inconclusive; · = no result given; [ ] = another dose, or the depositor's remark. Unless noted, the call rests on the fitted dose curve; in most records, active means well fitted inhibition curve with a large enough effect; inconclusive means small, poorly fitted or top-dose-only effect, or another doubt; inactive means no such curve, though single readings can be large or run the other way.
SMILES,NS1 inh,VACV Venus inh,Pf growth 96h,Pf growth 48h,VACV mCherry inh,HCV inhibitor
CCN(CC)C(=O)COc1cccc2ccccc12,–,·,–,–,·,–
CCCCN(CCCNC(=O)Cn1nc(CC)n2c(cc3sc(C)cc32)c1=O)Cc1ccccc1,–,·,–,?,·,8.91µM
CCOc1ccc2nc(NC3=NCN(Cc4ccco4)CN3)nc(C)c2c1,–,·,14.7µM,?,·,·
CCCCOCCCNC(=O)C[C@@H]1C[C@@]2(C(=O)OCC)CCCC=C2N(Cc2cccc3ccccc23)C1=O,·,–,·,·,–,·
COc1ccccc1CNC(=O)c1ccc2c(=O)n(CCCN3CCCC3=O)c(=S)[nH]c2c1,·,–,15µM,?,–,–
CCc1ccc(N(C(=O)CCC(=O)Nc2cc(C)on2)C(C(=O)NC(C)(C)C)c2ccc(OC)cc2)cc1 (stereo not drawn),–,?,–,2.08µM,–,?
CCN(CC)CCCNC(=O)c1nn(-c2ccccc2OC)c(=O)c2ccccc12,–,–,–,–,–,?
N#C/C(=C\c1cccc(O)c1)C(=O)O,·,–,·,·,–,·
Cc1ccsc1CNC12CC3CC(CC(C3)C1)C2,–,–,0.828µM,–,–,–
Cc1nn(-c2ccccn2)c2c1C(c1ccsc1)C1=C(CCCC1=O)N2 (stereo not drawn),–,–,–,?,–,?
CCOc1cc(-c2cc(N)n[nH]2)cc(OCC)c1OCC,?,–,–,13µM,–,?
O=c1[nH]c(C2CCCN(S(=O)(=O)c3ccc(F)cc3)C2)nc2c1nnn2Cc1ccccc1 (stereo not drawn),–,–,–[5.75 µM],13µM,–,–
O=c1[nH]c(=S)[nH]c(O)c1N=Nc1ccc(OC(F)F)cc1,·,·,–,–,·,–
COC(=O)c1cc2sc(C)cc2n1CC(=O)Nc1cccc(SC)c1,·,–,·,·,–,·
Cc1nc(S(=O)(=O)Nc2ccccc2C(=O)NCC2CC2)cn1C,–,–,–,3.3µM,–,–
C=C/C(C)=C/CC1C(=C)CCC2C(C)(C(=O)O)CCCC12C (stereo not drawn),–,–,–,?,–,–
C#CC[N+](C)(C)CCCCCCCCCCCC,–,7.9µM,0.37µM,1.5µM,8.9µM,?
C=CCN(c1ccc(C(=O)NCCCn2ccnc2)cc1)S(C)(=O)=O,–,–,9.3µM,–,–,–
N#Cc1ccc(-c2csc(-c3ccno3)n2)cc1,–,–,–,–,–,–
CN1C(=O)C(C)(C)c2cc(S(=O)(=O)N3CCCC(C(=O)Nc4ccc(Cl)cc4)C3)ccc21 (stereo not drawn),–,?,–,?,?,11µM
Cc1nc(Nc2ccccc2C(F)(F)F)sc1C(=O)N(C)C,·,–,–,–,–,–
Nc1c(C(=O)NCCc2ccccc2)sc2nc(N3CCOCC3)c3c(c12)CCCC3,·,–,–[5.75 µM],–[5.75 µM],?,?
COc1ccc2nc3sc(C(=O)Nc4ccccc4F)cc3cc2c1,·,–,·,·,–,·
O=C(Nc1ccc(CN2CCOCC2)cc1)c1ccc(-c2ccc(Br)cc2)o1,–,?,–,1.85µM,–,8.91µM
C=CCn1c(-c2ccccc2[N+](=O)[O-])n[nH]c1=S,–,–,?,–,–,–
SMILES,NS1 inh,VACV Venus inh,Pf growth 96h,Pf growth 48h,VACV mCherry inh,HCV inhibitor
Nc1c(C(=O)NCCN2CCOCC2)c2nc3ccccc3nc2n1Cc1ccco1,–,–,?,9.28µM,–,–
CS(=O)(=O)Nc1cccc(-c2nc(Nc3ccc(F)cc3)c3ccccc3n2)c1,·,–,·,·,–,·
O=C(NCCCn1ccnc1)C1c2ccccc2Oc2ccccc21,–,·,10µM,–,·,–
CN1CCN(c2ccc(S(=O)(=O)N3CCCCC3)cc2[N+](=O)[O-])CC1,·,–,?,–,–,?
Cc1cccc(CC2CC(=O)N(c3ccc([N+](=O)[O-])cc3)C2=O)c1 (stereo not drawn),–,·,?,–,·,–
O=C(Oc1ccc([N+](=O)[O-])cc1)c1cc(-c2ccccc2)nc2ccccc12,–,–,–,–,·,–
CCOC(=O)C1CCCN(CC(=O)NC2=Nc3ccccc3N=C(C)C2c2ccccc2)C1 (stereo not drawn),–,–,?,10.4µM,–,–
Cc1ccc(C(=O)NC2CC(C)(C)NC(C)(C)C2)cc1Cl,–,–,–,–,–,–
CC(C)NC(=O)c1sc2nc3c(c(-c4cccs4)c2c1N)CN(C)CC3,–,–,–,·,·,–
O=C(CSc1nc2ccccc2[nH]1)Nc1ccc2c(c1)CCC2,–,–,–,–,–,–
O=NN(C(=O)NC1CCC(C(=O)O)CC1)C1CCC(C(=O)O)CC1 (stereo not drawn),·,–,·,·,–,·
COc1ccc(-c2cc(=O)c3c(O)c(OC)c(OC)c(OC)c3o2)cc1OC,·,–,·,·,–,·
Cc1cc(C)cc(NC(=O)Nc2ccc(-n3ccc(C(F)(F)F)n3)cc2)c1,–,?,?,11.7µM,–,?
O=C(CNC(=S)NC(=O)c1ccc(Br)o1)c1ccccc1,–,–,?,–,–,?
CN1C(=O)C(C)(C)c2cc(S(=O)(=O)N3CCCC(C(=O)NCc4ccc(F)cc4)C3)ccc21 (stereo not drawn),–,–,10µM,?,–,?
COc1c(C(=O)Nc2ccc(CN3CCOCC3)cc2)cc2ccccc2c1Br,–,?,–,–,–,12.6µM
COC(=O)c1c(N)n(CCCN2CCOCC2)c2nc3ccccc3nc12,–,·,9.28µM,?,·,–
Cc1cc2nc(NC3=NCN(CCCN4CCOCC4)CN3)nc(C)c2cc1C,–,·,·,·,·,·
CCn1cc(C(=O)O)c(=O)c2cc(F)c(N3CCN(C(=S)NC(=O)c4ccccc4C)CC3)cc21,–,–,?,?,–,–
C=CC[N+]1(CC#CCOC(c2ccccc2)c2ccccc2)CCOCC1,–,·,2.6µM,?,·,–
COc1cccc(N2CCN(c3ccc(S(=O)(=O)N4CCN(C)CC4)cc3[N+](=O)[O-])CC2)c1,·,–,·,·,–,?
COC(=O)c1[nH]c2cc(OC)ccc2c1NC(=O)c1ccc2c(c1)OCO2,–,·,?,?,·,2.5µM
C=CCn1c(C)cc(C(=O)CSc2nc3ccccc3o2)c1C,–,·,?,–,·,22µM
C#CC[N+](C)(C)CCCCCCCCCC,–,14µM,?,0.93µM,16µM,?
OCC1(Cc2ccccc2)CCN(C2CCN(c3ccccc3F)CC2)CC1,–,–,–,?,–,–
SMILES,NS1 inh,VACV Venus inh,Pf growth 96h,Pf growth 48h,VACV mCherry inh,HCV inhibitor
O=c1[nH]c(C2CCN(S(=O)(=O)c3ccccc3C(F)(F)F)CC2)nc2c1nnn2Cc1ccccc1,–,–,2.6µM,5.9µM,–,–
Cc1cccc(-n2ncc3c2CCCC3NC(=O)CN2CCOC2=O)c1C (stereo not drawn),–,·,–,–,·,–
Cc1nc(NC2=NCN(Cc3ccccc3)CN2)nc2ccccc12,–,·,–,?,·,·
Cc1ccc(S(=O)(=O)N2CCC(c3nc4c(nnn4Cc4ccccc4)c(=O)[nH]3)CC2)cc1,–,–,–,12µM,–,–
O=C1NC2C(=CC(O)C(O)C2O)c2cc3c(cc21)OCO3 (stereo not drawn),·,1µM,·,·,?,0.56µM
Cc1cc([N+](=O)[O-])c2[nH]c(C(=O)N/N=C/c3ccccc3C(=O)O)c(-c3ccccc3)c2c1,–,·,?,?,·,?
CC1=C(C(=O)NC2CCCc3c2cnn3-c2cccc(C)c2C)OCCO1 (stereo not drawn),–,–,–,?,–,3.5µM

# Screening data: PubChem, National Center for Advancing Translational Sciences (NCATS)
